Results from ChEMBL document CHEMBL3988442, “University of Dundee, Small-Polar-MMV Screening Library” (2021).
Hit rate of the full screen: of about 48,000 compounds, about 13,000 (27%) showed an effect of 50% or more. The list shows a part of the results.

System: Wolbachia pipientis
Experiment: Anti-Wolbachia Cell-Based Screen
Assay type: functional
Parameters: scale not given: in the data most compounds retested in dose-response had high values
Conditions: 5 µM

Compound | Percent Effect [%]
CCOC(=O)CNC(=O)N1CCCC(CNC(=O)c2ccco2)C1 (centres undefined) | -9.65
Cc1nn(-c2ccccc2Cl)c(C)c1CCC(=O)NCCS(C)(=O)=O | 98.33
CNc1nc(C)c(C(=O)NCC(C)(C)N2CCCCC2)s1 | 51.74
Cc1ccccc1OC1CCN(C(=O)c2c[nH]c(=O)[nH]c2=O)CC1 | 25.29
Cn1c(CN2CCN(c3cccnc3)CC2)cc2ccccc21 | 39.54
Cc1nnsc1CN1C[C@H]2CC[C@@H]1CN(Cc1ccc(F)cc1)C2 | 24.86
CCc1ccc(C2CC(=O)Nc3cc(OC)c(NS(C)(=O)=O)cc32)o1 (centres undefined) | 82.49
CC(Cc1ccc2c(c1)OCO2)c1cn(CCN2CCCC2)nn1 (centres undefined) | 21.75
O=C(N1CCCO1)[C@@]12CCO[C@@H]1CCN(C1CCCCC1)C2.O=C(O)C(F)(F)F | 6.239
Cc1cccnc1NC(=O)CSc1ccc2c(c1)OCCO2 | -1.464
Cc1cc(C2CCCN(C(=O)COc3cc(F)ccc3F)C2)n[nH]1 (centres undefined) | -12.04
Cc1c(C(=O)NC2CCCOc3cc(Cl)ccc32)cnn1C (centres undefined) | 96.08
CCc1noc(CN2CCN(C(=O)c3ccccc3F)CC2)n1 | 117.4
Cc1ccc(C(=O)N2C[C@@H]3CC[C@H](C2)N(CC2CCC2)C3)s1 | -1.222
Cn1cc(C(=O)NCc2cn3c(n2)CN(CC2CCOCC2)CC3)cn1.O=C(O)C(F)(F)F | -7.416
CCS(=O)(=O)N1Cc2nccn2CC(Cn2cccn2)C1 (centres undefined) | 103.5
CC(C)c1nc(C2CCCN(C(=O)c3ccc4c(c3)OCO4)C2)no1 (centres undefined) | 127.5
CC(=O)N1CCc2ccccc2C1CC(=O)NCc1nnc(C)o1 (centres undefined) | -6.807
CN(C)C1Cc2ccccc2N(S(=O)(=O)c2ccccc2C#N)C1 (centres undefined) | -15.96
CCc1ccc(CN(CCCn2ccnc2)Cc2ccc(C)s2)o1.O=C(O)CC(O)(CC(=O)O)C(=O)O | -10.6
CC(=O)N[C@@H]1CN(c2nc(CO)cs2)C[C@H]1c1ccc(C)o1 | 5.445
CO[C@@H]1CC[C@@H](N(C)C(=O)COc2ccc(F)cc2)[C@H]1O | -1.969

Compound | Percent Effect [%]
O=S(=O)(CCN1CCOC(Cn2cccn2)C1)C(F)(F)F (centres undefined) | 8.008
O=C(NC1(c2nc(C3CC3)no2)CCCCC1)c1cccnc1O | -6.139
COCCNC(=O)C1CN(C(N)=O)Cc2ccnn2C1 (centres undefined) | 100.3
CS(=O)(=O)N1CCC2(CC1)CC(NCc1ccccn1)c1ccccc12 (centres undefined) | 90.85
CC(C)C1CN(c2ncccc2Cl)CCC(=O)N1Cc1ccc(F)cc1 (centres undefined) | 6.297
Cc1nonc1CN(C)c1nc(-c2cccnc2)nc2c1CCNC2 | 3.087
COCCN1CCO[C@@H]2CN(C(=O)Cc3ccccc3)CC[C@@H]2C1.O=C(O)C(F)(F)F | 12.5
O=C(N[C@H]1CN(C2CCOCC2)C[C@@H]1C1CC1)c1ccon1 | -9.557
O=C(O)C(F)(F)F.O=C(O)C(F)(F)F.O=C(O)C(F)(F)F.c1ccc(CN2CCc3ncnc(N4CCCC4)c3CC2)nc1 | 8.605
Cc1nc(CCCNC(=O)C2CC(=O)N(C(C)(C)C)C2)sc1C (centres undefined) | -4.767
COc1cc(OC)cc(C2NC(=O)CN2Cc2ccc(Br)cc2)c1 (centres undefined) | 85.78
O=C(NCCN1CCCC1)c1cc2c(s1)CCN2C(=O)c1ccccc1 | 91.37
CN1CCOC(C(=O)Nc2ccc3[nH]nnc3c2)C1 (centres undefined) | 3.877
CCn1c(CN(C)C)nnc1C1CCN(Cc2ccc(Cl)cc2F)CC1 | -5.252
Cc1cnc(CNS(=O)(=O)CCC2CCCO2)o1 (centres undefined) | -9.077
CCOC[C@]12COC[C@H]1CN(Cc1ccc3c(c1)OCO3)C2.O=C(O)C(F)(F)F | 94.03
COc1ccc(CNC(=O)NCc2ccc(C)cc2)cn1 | -5.418
Cc1csc(C2CCCCN2C(=O)CN(C)C2CC2)n1 (centres undefined) | 3.375
O=C(NCCCO)C1(CC2CC(c3ccc(F)cc3)=NO2)CCOCC1 (centres undefined) | 116.1
OCCn1cc(CN2CCN(CCOc3ccccc3)CC2)cn1 | -4.681
CN(C)C(=O)N[C@@H]1CN(S(C)(=O)=O)[C@@H]2CCCO[C@@H]21 | -12.16
CC1CCC(NC(=O)Nc2ccc(CC(=O)N(C)C)cc2)CC1 (centres undefined) | 5.136

Compound | Percent Effect [%]
NC(=O)CCOc1nc(-c2ccccc2Cl)no1 | -3.331
CCN(CC1CCOC1)C(=O)NCc1ccc(-n2cncn2)nc1 (centres undefined) | 19.04
Cc1cc(C)n(CC(C)NC(=O)C(C)(C)c2ccccc2F)n1 (centres undefined) | 6.546
COCCN1CCC(CNC(=O)C2(C#N)CCCC2)CC1 | -6.048
CCCC1CN(CCOc2ccccc2)C(=O)c2cccnc2O1 (centres undefined) | 157.7
CNc1cc(N2CCCC2CNCc2ccccn2)ncn1 (centres undefined) | -5.969
CCOc1ccnc(N2CCN(C(=O)CCc3ccncc3)CC2)n1 | -7.253
O=C(NCCNc1ccc(C(F)(F)F)cn1)c1ccc(Br)cc1 | 145.4
Cc1ncc(CN(C)C(=O)Nc2ccc(CN3CCOC3=O)cc2)s1 | 8.802
Cl.c1cc(CNc2cnc(C3CCCN3)cn2)ccn1 (centres undefined) | 93.64
Cc1ccnc(N2CCCC(c3nccn3C(C)C)C2)n1 (centres undefined) | 2.014
NCc1cn(CC2CCCN(C(=O)NCCc3ccc(F)cc3)C2)nn1 (centres undefined) | -14.7
Cc1cc(-c2cnn(CCNC(=O)c3snnc3C)c2C2CC2)on1 | 141.4
O=C(NCCCNC(=O)C1CCC1)NCCn1cccc1 | -4.539
Cc1ccc(C)c(NC(=O)Cn2nc(C)c(C#N)c2N)c1 | -3.359
CN(CC(=O)NCCc1cc2ccccc2o1)S(C)(=O)=O | 6.714
COCCN1CC(C(=O)N(C)Cc2ccc(Cl)s2)CC1=O (centres undefined) | 25.53
Cc1cc2c(=O)n3c(nc2s1)CCN(Cc1cnc(C(C)C)nc1)CC3 | -3.495
Cc1ccc(S(=O)(=O)Nc2c(C)nn(C)c2C)cc1C | -30.32
O=C(Cc1ccc2c(c1)OCO2)N1CCCN(c2nccs2)CC1 | -6.237
